Measured values published in the supplement of paper PMC13380429.
Counter-ions that a name gives are not always drawn.

Tested on: Vero E6 infected with SARS-CoV-2
Assay: inhibition of SARS-CoV-2 cytopathic effect; higher = more antiviral protection, active = above 15
Conditions: 48 h

Measured: inhibition of SARS-CoV-2 cytopathic effect

O=C(NCc1ccccc1)OCCO [buramate]
inactive: 1 nM -3.11% | 8.33 nM -3.15% | 100 nM -10.9% | 833.33 nM 1.79% | 10000 nM 0.54%

Cc1cnc(-c2cc(N3CCN(C(=O)CCS(C)(=O)=O)CC3)ncc2Cl)c(C)c1
inactive: 1 nM -1.36% | 8.33 nM -0.24% | 100 nM 0.43% | 833.33 nM -2.37% | 10000 nM -0.86%

O=C(O)CCCCC(=O)O [adipic-acid]
inactive: 1 nM -3.52% | 8.33 nM -3% | 100 nM -0.01% | 833.33 nM -2.5% | 10000 nM -1.83%

N=C(N)NC(=O)c1nc(Cl)c(N)nc1N [amiloride]
inactive: 1 nM 3.13% | 8.33 nM 3.86% | 100 nM 2.25% | 833.33 nM 3.19% | 10000 nM 3.14%

COc1ccc2cc(OCC3(C(=O)O)CN(C(=O)c4ccc(F)cc4)C3)ccc2c1
inactive: 1 nM 2.48% | 8.33 nM 0% | 100 nM 1.35% | 833.33 nM 2.44% | 10000 nM 1.77%

CN(C)C(=O)COC(=O)Cc1ccc(OC(=O)c2ccc(NC(=N)N)cc2)cc1 [Camostat mesylate]
inactive: 1 nM 0.94% | 8.33 nM -0.39% | 100 nM -0.94% | 833.33 nM 1.08% | 10000 nM -0.11%

Nc1nc(CC(=O)Nc2ccc(CCNC[C@H](O)c3ccccc3)cc2)cs1 [mirabegron]
inactive: 1 nM -0.75% | 8.33 nM -0.61% | 100 nM 1.85% | 833.33 nM -1.35% | 10000 nM -3.3%

O=C(c1c2ccccc2cc2ccccc12)N1CCC(N2CCC[C@@H](C(=O)N3CCOCC3)C2)CC1
inactive: 1 nM -1.36% | 8.33 nM -0.08% | 100 nM -0.31% | 833.33 nM -1.35% | 10000 nM -6.08%

CCCCS(=O)(=O)N[C@@H](Cc1ccc(OCCCCC2CCNCC2)cc1)C(=O)O [tirofiban]
inactive: 1 nM 1.63% | 8.33 nM 1.13% | 100 nM 0.55% | 833.33 nM 0.26% | 10000 nM 2.44%

CCCCCCCCCCCCCCCCCCCCCCCCC(=O)O [pentacosanoic-acid]
inactive: 1 nM -2.75% | 8.33 nM -2.46% | 100 nM -0.07% | 833.33 nM -0.23% | 10000 nM -2.38%

CC(=O)O[C@H]1C(=O)[C@@]2(C)[C@H]([C@H](OC(=O)c3ccccc3)[C@]3(O)C[C@H](OC(=O)[C@H](O)[C@@H](NC(=O)c4ccccc4)c4ccccc4)C(C)=C1C3(C)C)[C@]1(OC(C)=O)CO[C@@H]1C[C@@H]2O [paclitaxel]
inactive: 1 nM -2.42% | 8.33 nM -0.27% | 100 nM -2.39% | 833.33 nM -4.55% | 10000 nM -2.64%

CNC(=O)c1cccc(-c2ccc3c(N4CCOC[C@@H]4C)nc(N4CCOC[C@@H]4C)nc3n2)c1
inactive: 1 nM 0.89% | 8.33 nM -1.74% | 100 nM -1.86% | 833.33 nM 0.43% | 10000 nM -2.51%

CC(C)/N=c1\cc2n(-c3ccc(Cl)cc3)c3ccccc3nc-2cc1Nc1ccc(Cl)cc1 [clofazimine]
inactive: 1 nM -2.49% | 8.33 nM 0.21% | 100 nM -2.66% | 833.33 nM 6.27% | 10000 nM -0.63%

O=C(O)CCNc1cc(N2CCc3ccccc3CC2)nc(-c2cccnc2)n1
inactive: 1 nM 0.26% | 8.33 nM 0.62% | 100 nM 1.71% | 833.33 nM 0.35% | 10000 nM -0.17%

COC[C@H](C)Oc1cc(O[C@@H](C)Cc2ccccc2)cc(C(=O)Nc2ccc(C(=O)O)cn2)c1
inactive: 1 nM -1.62% | 8.33 nM 2.26% | 100 nM 1.23% | 833.33 nM -0.06% | 10000 nM 0.06%

CCCCCCCCCCCCCC[C@@H](O)[C@@H](O)[C@@H](N)CO [phytosphingosine]
inactive: 1 nM -6.1% | 8.33 nM -0.27% | 100 nM -1.1% | 833.33 nM -3.05% | 10000 nM -6.04%

CCC[C@@]1(CCc2ccccc2)CC(O)=C([C@H](CC)c2cccc(NS(=O)(=O)c3ccc(C(F)(F)F)cn3)c2)C(=O)O1 [tipranavir]
inactive: 1 nM -0.16% | 8.33 nM 4.7% | 100 nM 1.56% | 833.33 nM 0.71% | 10000 nM 4.99%

CCCN1CCCC[C@H]1C(=O)Nc1c(C)cccc1C [ropivacaine]
inactive: 1 nM 1.32% | 8.33 nM 1.42% | 100 nM 2.5% | 833.33 nM 3.09% | 10000 nM -1.63%

CN(C)CC/C=C1\c2ccccc2CSc2ccccc21 [dosulepin]
inactive: 1 nM -1.78% | 8.33 nM 1.37% | 100 nM 5.41% | 833.33 nM -0.17% | 10000 nM -8.17%

C=CC(N)CCC(=O)O (stereo not given) [vigabatrin]
inactive: 1 nM -9.39% | 8.33 nM -9.03% | 100 nM -9.5% | 833.33 nM -11% | 10000 nM -9.82%

CC(C)(C)c1ccc(S(=O)(=O)NCc2ccc(C(=O)Nc3cccnc3)cc2)cc1
inactive: 1 nM 1.28% | 8.33 nM 0.01% | 100 nM -0.96% | 833.33 nM -2.95% | 10000 nM -10.9%

O=C(NC[C@H]1CN(c2ccc(N3CCOCC3=O)cc2)C(=O)O1)c1ccc(Cl)s1 [Rivaroxaban (Xarelto)]
inactive: 1 nM 1.99% | 8.33 nM 1.35% | 100 nM 3.46% | 833.33 nM 1.51% | 10000 nM 3.09%

N#Cc1cc(CN2CCC(Nc3ncnc4sc(Cl)cc34)CC2)ccc1F
inactive: 1 nM 6.81% | 8.33 nM 8.07% | 100 nM 7.98% | 833.33 nM 1.59% | 10000 nM 0.56%

O=C(Nc1cccnc1)c1cc(-c2ccnc(F)c2)ccc1OCc1ccccc1
inactive: 1 nM 2.42% | 8.33 nM -0.98% | 100 nM 4.16% | 833.33 nM 4.08% | 10000 nM 3.44%

COc1cc2c(cc1OC)C(=O)C(CC1CCN(Cc3ccccc3)CC1)C2 (stereo not given) [donepezil]
inactive: 1 nM -2.44% | 8.33 nM -3.45% | 100 nM -1.84% | 833.33 nM -1.28% | 10000 nM -8.45%

C=CC1=C(C)c2cc3[nH]c(cc4nc(cc5[nH]c(cc1n2)c(C)c5CCC(=O)O)C(CCC(=O)O)=C4C)c(C)c3C=C [protoporphyrin-IX]
inactive: 1 nM -0.78% | 8.33 nM -0.99% | 100 nM -0.13% | 833.33 nM -0.31% | 10000 nM -4.69%

O=C(Nc1ccccc1C(=O)NC1CCCCNC1=O)c1cc2ccccc2s1 (stereo not given)
inactive: 1 nM -1.69% | 8.33 nM -3.72% | 100 nM -3.22% | 833.33 nM -1.52% | 10000 nM -0.14%

CCOC(=O)[C@H](C)C[C@@H](Cc1ccc(-c2ccccc2)cc1)NC(=O)CCC(=O)O [sacubitril]
inactive: 1 nM -3.45% | 8.33 nM -0.1% | 100 nM -1.3% | 833.33 nM -3.34% | 10000 nM 2.18%

CC(C)(C#N)c1cc(Cn2cncn2)cc(C(C)(C)C#N)c1 [anastrozole]
inactive: 1 nM -1.6% | 8.33 nM 0.38% | 100 nM -0.32% | 833.33 nM -1.74% | 10000 nM -0.89%

CCOc1nc2c(N)ncnc2n1CC
inactive: 1 nM -1.28% | 8.33 nM 2.22% | 100 nM -1.47% | 833.33 nM 1.94% | 10000 nM -1.72%

O=C(c1cncc(Br)c1)N1CCC(N2CCCC2)CC1
inactive: 1 nM -1.15% | 8.33 nM -2.01% | 100 nM -1.71% | 833.33 nM -4.94% | 10000 nM 0.82%

CCN1C(=O)NC(c2ccccc2)C1=O (stereo not given) [ethotoin]
inactive: 1 nM 0.06% | 8.33 nM 4.06% | 100 nM 2.41% | 833.33 nM 2.46% | 10000 nM -0.15%

c1ccc2c(c1)CCCC2C1=NCCN1 (stereo not given) [tetrahydrozoline]
inactive: 1 nM 0.31% | 8.33 nM -1.09% | 100 nM 2.06% | 833.33 nM 1.39% | 10000 nM 0.27%

C[C@H](CCC(=O)O)[C@H]1CC[C@H]2[C@@H]3C[C@H](O)[C@@H]4C[C@H](O)CC[C@]4(C)[C@H]3CC[C@]12C [Hyodeoxycholic acid (HDCA)]
inactive: 1 nM -1.55% | 8.33 nM 0.2% | 100 nM 1% | 833.33 nM 2.52% | 10000 nM -1.93%

CCCCCCCCNC(C)C(O)c1ccc(SC(C)C)cc1 (stereo not given) [suloctidil]
inactive: 1 nM 0.05% | 8.33 nM -0.56% | 100 nM -0.38% | 833.33 nM 0.21% | 10000 nM -0.41%

Oc1cc(O)c(Cl)cn1 [gimeracil]
inactive: 1 nM -0.94% | 8.33 nM 0.32% | 100 nM -0.13% | 833.33 nM -0.16% | 10000 nM 1.36%

c1cc2c3c(c1)c1c(n3CCNC2)CCCC1
inactive: 1 nM -1.27% | 8.33 nM -0.02% | 100 nM 0.6% | 833.33 nM 0.21% | 10000 nM -0.08%

CN(C)c1nc(N(C)C)nc(N(C)C)n1 [altretamine]
inactive: 1 nM 2.31% | 8.33 nM -1.41% | 100 nM 0.54% | 833.33 nM -0.29% | 10000 nM 2.53%

Cc1cc2nc3c(=O)[nH]c(=O)nc-3n(C)c2cc1C=O
inactive: 1 nM 0.98% | 8.33 nM -1.25% | 100 nM -1.28% | 833.33 nM 2.07% | 10000 nM 1.18%

Cc1cc(CC(C)CC(C)(C)C)n(O)c(=O)c1 (stereo not given) [piroctone-olamine]
inactive: 1 nM -1.12% | 8.33 nM 3.7% | 100 nM 3.23% | 833.33 nM 1.26% | 10000 nM -1.5%
